# Compound activity: PubChem BioAssay, National Center for Advancing Translational Sciences (NCATS)
# A selection: hits, their analogues and other compounds. The true share with any hit is near 0.33%.
# Tb PGK inh – T. brucei PGK inhibition; PGK/GAPDH coupled, Kinase-Glo luminescence, 60 min; Potency, µM (highest dose often 57.5 µM), for inactives: at the top dose activity change, negative = inhibition, most hits filed as inhibitors; 0.043% of 380,000 active; note: nearly all actives have a fitted effect of over 60% in size
# Target sequence (P07378 whole entry, looked up): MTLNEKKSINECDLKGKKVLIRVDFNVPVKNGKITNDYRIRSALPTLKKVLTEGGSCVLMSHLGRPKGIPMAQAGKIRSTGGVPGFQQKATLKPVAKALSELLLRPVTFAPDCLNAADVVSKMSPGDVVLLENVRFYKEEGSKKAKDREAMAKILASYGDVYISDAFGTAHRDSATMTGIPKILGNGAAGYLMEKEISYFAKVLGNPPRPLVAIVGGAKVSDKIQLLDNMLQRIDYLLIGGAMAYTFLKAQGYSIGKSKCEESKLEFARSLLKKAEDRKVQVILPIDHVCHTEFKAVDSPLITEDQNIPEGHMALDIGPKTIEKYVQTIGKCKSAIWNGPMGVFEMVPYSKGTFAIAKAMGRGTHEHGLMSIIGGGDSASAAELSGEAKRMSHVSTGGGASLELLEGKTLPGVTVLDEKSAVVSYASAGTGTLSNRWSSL
#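 Luminescent ATP detection (Kinase-Glo Plus) follows a 60-minute room-temperature incubation, with wells lacking PGK as controls. Buffer: 100 mM TEA (pH 7.6), 5 mM MgCl2, 0.01% Tween-20. Coupling enzyme GAPDH (100 nM final) supplies unstable 1,3-BPG in-well.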
# mIDH1 inhibitor – blocks human mutant IDH1 R132H enzyme | O75874 | Potency, µM (top dose mostly 76.6 µM), for inactives: top-dose activity change, negative = inhibition, hits mostly inhibitors | 0.093% of 390,000 active | AID 602179 | IDH1-R132H enzyme, NADPH consumption, diaphorase/resazurin fluorescence; note: nearly all actives have a fitted effect of over 65% in size
#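 IDH1-R132H (0.5 ug/mL dispensed) in pH 7.5 Tris buffer was preincubated 30 min with compound, then given a substrate mix of 0.016 mM NADPH and 2 mM alpha-KG for 80 min at room temperature; remaining NADPH was read by diaphorase/resazurin fluorescence.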
# Pin1 inhibitor – inhibitors of human Pin1; Q13526; Pin1 FP peptide displacement, HiFluor488, 10 min; Potency, µM (top dose mostly 115 µM), for inactives: at the top dose activity, negative = inhibition, usual class: inhibitors; 0.009% of 390,000 active; active = well fitted inhibition curve with a large enough effect in the polarisation, with a control signal flat, not every such curve was filed as active; inconclusive = small, poorly fitted or top-dose-only effect, or effect the other way, or a change in a side signal; inactive = no such curve, though single readings can be large or run the other way; the % refers to the polarisation
# Target sequence (Q13526 whole entry, looked up): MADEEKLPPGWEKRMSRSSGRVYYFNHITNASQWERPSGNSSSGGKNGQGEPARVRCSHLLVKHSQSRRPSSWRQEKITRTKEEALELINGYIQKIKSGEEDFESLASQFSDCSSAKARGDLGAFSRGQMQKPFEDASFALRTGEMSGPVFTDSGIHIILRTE
# GLS inh – glutaminase GLS (human) inhibition. O94925. GLS enzymatic activity, qHTS titration. Potency, µM (highest dose often 45.5 µM), without a hit: at the highest dose activity change, negative = inhibition, hits mostly inhibitors. 0.21% of 410,000 active. AID 624170
#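 hKGA; 45 mM KH2PO4 pH 8.2 + 0.02% Tween-20; cpd via pin tool; 1 mM Gln soln; GluOx/HRP/Amplex Red; RT 30 min; fluor. t0 & final.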
# An asterisk follows results filed as active; i = inactive; ? = inconclusive; · = no result given; ! = not active in a repeat. Unless noted, calls come from the whole dose curve; as a rule, active = well fitted curve in the direction sought with a large enough effect; inconclusive = small, poorly fitted or top-dose-only effect, or another doubt; inactive = no such curve, though single readings can be large; an effect the other way counts as inactive or inconclusive. % is set by controls: 0 for no effect and ±100 for the full control effect; potency is the fitted concentration of half-maximal effect.
SMILES,Tb PGK inh,mIDH1 inhibitor,Pin1 inhibitor,GLS inh
COc1cc(/C=C2\SC(=Nc3ccccc3)N(Cc3ccco3)C2=O)ccc1OC(C)C(=O)O (stereo not given),2%,-5%,-17%,79%
O=C(O)c1cccc(N2C(=O)c3cc([N+](=O)[O-])cc4cc([N+](=O)[O-])cc(c34)C2=O)c1,25µM*,0%,·,?
CCc1sc(C(C2C(=O)CC(C)(C)CC2=O)C2C(=O)CC(C)(C)CC2=O)cc1[N+](=O)[O-],2%,1%,-2%,7.1µM*
CCC(=O)NC1=C(Nc2ccc(N)cc2)C(=O)c2ccccc2C1=O,-18%,9%,0%,7.1µM*
CCOC(=O)CC(NS(=O)(=O)c1ccc(OC)c(OC)c1)c1cccc([N+](=O)[O-])c1 (stereo not given),-5%,1%,-6%,2%
COc1ccccc1NC(=O)C(OC(=O)CNC(=O)c1ccccc1)c1ccccc1 (stereo not given),·,·,5%,·
CN(C)c1ccc(-c2csc(N3CCC(C(N)=O)CC3)n2)cc1,·,·,15%,·
Oc1ccc(NCc2ccc(OCc3ccccc3)cc2)cc1,-3%,6%,?,11µM*!
CCCCCCCC(=O)CC[C@H]1[C@@H](C/C=C/CCCC(=O)OC(C)C)[C@@H](O)C[C@H]1O,·,·,·,-4%
CCOc1cc(N2C(=O)CC3CS(=O)(=O)CC32)c(OCC)cc1NC(=O)c1ccccc1 (stereo not given),-1%,10%,-5%,22µM*
CCC(=O)OC1CCC2C3CCc4cc(O)ccc4C3CCC12C (stereo not given),·,·,·,-4%
O=C(O)c1cc(S(=O)(=O)O)ccc1O,-5%,-9%,-3%,-4%
CN(CCC#N)C(=O)COC(=O)c1c2c(nc3ccccc13)/C(=C/c1ccco1)CC2,?,6%,?,6.3µM*
O=C(CCl)Nc1ccccc1Sc1ccccc1,-8%,6%,-1%,7%
Cc1nn(-c2ccccn2)c2nc(-c3cccs3)cc(C(=O)NCc3ccco3)c12,-4%,-5%,?,2%
O=C(C1CC1)N1CCN(c2ccc(O)cc2)CC1,1%,10%,-6%,10µM*
C=CCNc1nnc(-c2cccc3ccccc23)o1,·,·,3%,·
CCN1CCN(C(=O)N[C@H](C(=O)N[C@@H]2C(=O)N3[C@@H](C(=O)O)C(C)(C)S[C@@H]23)c2ccccc2)C(=O)C1=O,·,·,·,25µM*
Cn1nnnc1Sc1ncnc2scc(-c3ccc(N)cc3)c12,·,·,-1%,·
Cc1cc2c(s1)c1cnn(Cc3ccccc3)c(=O)c1n2C,·,·,-4%,·
Cc1ccc2nc(-c3ccc(O)c(O)c3)cn2c1,?,-1%,1%,20µM*
NS(=O)(=O)c1ccc(N2N=C(c3ccccc3)CC2c2cccc(F)c2)cc1 (stereo not given),3%,-14%,?,2%
O=C(NC(Cc1ccccc1)C(=O)O)/C(=C/c1ccco1)NC(=O)c1cccc(Br)c1 (stereo not given),i,-1%,?,18µM*
COc1cc(C2(c3ccc(O)c(OC)c3)C(=O)Nc3c(C)cc(Br)cc32)ccc1O,-1%,?,11%,2.5µM*
NC(=O)COc1ccc(Nc2nnc(-c3ccc(O)cc3)c3ccccc23)cc1,2%,-14%,-6%,7.9µM*
SMILES,Tb PGK inh,mIDH1 inhibitor,Pin1 inhibitor,GLS inh
Oc1ccc(/C=N/NC(=S)Nc2cccnc2)c(O)c1O,-10%,14%,?,4.5µM*
CN(C)c1cccc(-c2cc(N3CCC(C(N)=O)CC3)ncn2)c1,·,·,-2%,·
O=C(O)C(Cc1ccccc1)n1cccc1 (stereo not given),-6%,13%,-12%,13µM*
CNc1cccc(S(=O)(=O)N2CCCN(S(=O)(=O)c3ccc4c(c3)OCCO4)CC2)c1,·,·,2%,·
CN(C)c1cccc(-c2nc(N3CCC(C(N)=O)CC3)ncc2F)c1,·,·,-2%,·
O=C(O)C1=CCC=CC1C(=O)O (stereo not given),13µM*,9%,·,11µM*
COc1cc(C2c3c(-c4ccccc4O)n[nH]c3C(=O)N2CCO)ccc1OCC(C)C (stereo not given),-11%,-27%,4%,7%
CN(C)Cc1cc(O)c(CN(C)C)cc1O,-21%,13%,?,14µM*
CC(C)c1ccc(N=c2c([N+](=O)[O-])nn(-c3ccc4c(c3)OCCO4)n2O)cc1,-4%,4%,-10%,11µM*
Cc1cccc(Nc2nc(N)c([N+](=O)[O-])c(NCc3ccco3)n2)c1,3%,-27%,4%,1%
C[C@@H]1O[C@@]2(CS1)CN1CCC2CC1,·,·,·,0%
O=C1Nc2ccccc2C1=Nc1ccc(F)cc1,i,-2%,?,8%
C=C(C)C(=O)Nc1cccc(C2=NOC3(C2)C[C@@H](C(N)=O)N(C(=O)c2cc([N+](=O)[O-])cc([N+](=O)[O-])c2)C3)c1 (stereo not given in full),18µM*,0%,-1%,-26%
COc1ccc(C2Cc3ccccc3C(=O)N2Cc2ccccc2)cc1COc1ccc(NC(C)=O)cc1 (stereo not given),·,·,46%,·
ClC(Cl)(c1nnnn1-c1ccccc1)c1nnnn1-c1ccccc1,-5%,5%,-7%,10µM*
CC(=O)Nc1cccc(S(=O)(=O)N2CCCN(S(=O)(=O)c3ccc4c(c3)OCCO4)CC2)c1,·,·,5%,·
CCc1ccc(C2C(C#N)=C(N)C(C#N)(C#N)C3=CCC(C(C)(C)C)CC32)cc1 (stereo not given),0%,37µM*,?,-5%
O=C(O)c1ccccc1NS(=O)(=O)c1cccc(C(F)(F)F)c1,-6%,-5%,6%,19%
CC/C=C\C/C=C\C/C=C\C/C=C\C/C=C\CCCC(=O)O,·,·,·,32µM*
Cc1cc2c(s1)c1cnn(Cc3ccc(C(=O)O)cc3)c(=O)c1n2C,·,·,-4%,·
O=C(O)CCCNc1cc(N2CCN(C(=O)c3ccco3)CC2)c2noc3c2c1C(=O)c1ccccc1-3,-20%,-3%,?,?
CC(=O)Nc1ccc2c(O)cc(S(=O)(=O)O)cc2c1,-8%,7%,?,10µM*
CC[C@H]1OC(=O)C[C@@H](O)[C@H](C)[C@@H](O[C@@H]2O[C@H](C)C[C@H](N(C)C)[C@@H]2O)[C@@H](CC=O)C[C@@H](C)C(=O)/C=C\[C@]2(C)O[C@H]2[C@@H]1C,·,·,·,2%
CC(C)(C)C1=CC(=O)C(=O)C(C(C)(C)C)=C1,·,6%,-3%,5.6µM*
CCOC(=O)c1c(/N=C/c2ccc(C)cc2O)sc2c1CCN(C)C2,-4%,9%,5%,10µM*
SMILES,Tb PGK inh,mIDH1 inhibitor,Pin1 inhibitor,GLS inh
Oc1ccc(-c2csc(-c3cccnc3)n2)cc1O,-15%,3%,?,3.5µM*
O=C(NN1C(=O)/C(=C/C=C/c2ccccc2)SC1=S)c1ccncc1,-9%,16%,29%,-2%
O=S(=O)(Nc1cccc2cccnc12)c1ccccc1O,·,·,-15%,·
CCCCC(=O)Nc1ccc(C2C(=O)c3ccccc3C2=O)cc1,-8%,2%,-4%,18µM*
CC1=CC(C)(C)N2C(=O)C3(C(C#N)=C(N)OC4=C3C(=O)CCC4)c3c(C)c(C)cc1c32 (stereo not given),3%,-3%,1%,5%
CC(C)C[C@@H](CNCC(=O)[C@H](Cc1c[nH]c2ccccc12)NC(=O)c1[nH]cnc1C(=O)N[C@@H](C)CN)NC(=O)c1nc[nH]c1C(=O)N[C@@H](C)C(=O)O,2%,-7%,?,1%
Cc1ccn2c(NC3CCCC3)c(-c3ccsc3)nc2c1,-1%,4%,0%,7.1µM*
O=C(O)c1cccc(-c2ccc(/C=c3/sc4nc5ccccc5n4c3=O)o2)c1,?,-2%,?,13µM*
C=CCN=c1scc(-c2ccco2)n1/N=C/c1ccc(O)c(O)c1O,-4%,12%,?,10µM*
CC(C)(C)OC(=O)NCC(=O)NNC(=O)c1cc2ccccc2[nH]1,·,·,1%,·
